A short description of assay [1]: Viability qHTS for spleen associated tyrosine kinase inhibitor (SYKi) drug resistant MV4-11 cells (AID 1963824). Also: nearly all actives have a fitted effect of over 35% in size. In a few lines: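 CellTiter-Glo luminescence, read 10 min after reagent addition, reports viability after a 72 hr compound exposure. Cells are an MV4-11 line made resistant to SYK inhibition, seeded at 500 per well onto compound-containing plates.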
Assay [2] is described as follows: Cellular viability qHTS for adrenocortical cancer (ACC) cell line SW-13 (AID 1963989). Also: nearly all actives have a fitted effect of over 65% in size.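 As to activity (max response): cells grown in serum-free medium with ITS supplement; % is scaled to controls: 0 for no effect and ±100 for the full control effect.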 The conditions noted are these: SW-13 ACC cells viability, CellTiter-Glo, 48 h; activity (max response): active compounds read low. Put shortly:
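Viability was read as CellTiter-Glo luminescence after 48 h compound treatment (up to 46 uM final) of SW-13 cells grown serum-free; titration curves were fit with a four-parameter logistic model to give IC50 and efficacy.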
On the technique in general: Quantitative high-throughput screening tests each substance at several concentrations.

Assay [3] in a line: Cellular viability qHTS for adrenocortical cancer (ACC) cell line NCI-H295R (AID 1963990). Also: nearly all actives have a fitted effect of over 60% in size. Put shortly:
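CellTiter-Glo ATP luminescence, read 48 h after compound addition, measured viability of NCI-H295R adrenocortical cells grown serum-free with ITS. Final concentrations spanned up to 46 uM. Data normalized to DMSO and doxorubicin, fitted for IC50 and maximal response.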

Where “and” joins values, the source holds several entries; their conditions need not be identical. Equal values may be shown once. Results filed as inconclusive are left out. A number with no mark means an inactive call. Calls of active or inactive are those of the source. Calls follow the shape of the dose curve; as a rule, active = well fitted curve in the direction sought with a large enough effect; inconclusive = small, poorly fitted or top-dose-only effect, or another doubt; inactive = no such curve, though single readings can be large; an effect the other way counts as inactive or inconclusive.
Potency is read from the fitted curve at half-maximal effect.

On to `Cc1[nH]cnc1-c1ccc(Cl)cc1`, for which the Potency result in assay [1] and in assay [3] was “inactive” each time. Further, in assay [2], the activity (max response) is 8.54%.
In the case of `CC(C)(O)C1CCC(Nc2ccc3ncc(-c4cccc(C(F)(F)F)c4)n3n2)CC1` (stereo not drawn), the Potency in assay [1] is 1.32 µM (active); in assay [3], 4.47 µM (active). Besides, in assay [2], the activity (max response) was -17.2%.
In the case of `CCOc1c(N2CCOCC2)cnn(C)c1=O`, the Potency entry in assay [1] and in assay [3] was “inactive” in each case. Besides, the activity (max response) in assay [2] is 6.29%.
For the compound `CC(C)(C)CC(C)(C)c1ccc(O)c(Cc2ccc(Cl)cc2Cl)c1`, the Potency is 15 µM (active) in assay [1], 16.4 µM (active) in assay [2] and 5.8 µM (active) in assay [3].
For `C/C=C(/C(=C/C)c1ccc(O)cc1)c1ccc(O)cc1`, the Potency in assay [1] was 14.8 µM (active); in assay [2] it was 14.1 µM (active); in assay [3], 23.1 µM (active) and 6.31 µM (active).
As for `CC(C)(C)NC(=O)c1cncn1C1CCN(c2ccc(-c3nnc(C(F)(F)F)o3)cn2)CC1`, the Potency in assay [1] was 2.95 µM (active); in assay [3], 2.82 µM (active). For the same compound, the activity (max response) in assay [2] was -14%.
As for `CN1CCCN=C1COC(=O)C(O)(c1ccccc1)C1CCCCC1` (stereo not drawn), the Potency result in assay [1] and in assay [3] was “inactive” each time. The activity (max response) in assay [2] is 6.26%.
For `Cc1ccsc1/C=C/C1=NCCCN1C`, the Potency result in assay [1] and in assay [3] was “inactive” throughout. Further, the activity (max response) in assay [2] is -3.84%.
For `Oc1ccc(Cl)cc1Cc1cc(Cl)ccc1O`, the Potency in assay [1] was 11.9 µM (active); in assay [2], 5.17 µM (active); in assay [3], 5.17 µM (active).
Turning to `O=C(/C=C/C#Cc1cccc(NS(=O)(=O)c2ccccc2)c1)NO`, the Potency is 0.363 µM (active) in assay [1], 8.02 µM (active) in assay [2] and 3.19 µM (active) in assay [3].
As for `CC1CC(OC(=O)c2ccccc2O)CC(C)(C)C1` (stereo not drawn), the Potency result in assay [1] and in assay [3] was “inactive” each time. Further, the activity (max response) in assay [2] is 10.4%.
Regarding `O=C(Nc1nccs1)C(c1cc(F)ccc1O)N1Cc2ccccc2C1=O` (stereo not drawn), the Potency in assay [1] was 16.6 µM (active). For the same compound, in assay [2], the activity (max response) is -2.19%. In addition, the Potency entry in assay [3] was “inactive”.
Regarding `CSc1ccc2c(c1)N(CCC1CCCCN1C)c1ccccc1S2` (stereo not drawn), the Potency in assay [1] was 13.3 µM (active); in assay [2], 16.4 µM (active); in assay [3] it was 4.61 µM (active).
With `CC1=C(/C=C/C(C)=C/C=C/C(C)=C/C(=O)Nc2ccc(O)cc2)C(C)(C)CCC1`, the Potency in assay [1] is 2.66 µM (active) and 7.42 µM (active); in assay [2] it was 1.84 µM (active); in assay [3], 4.61 µM (active).
For the compound `Cc1ccc(NC(=O)NCc2ccc3c(c2)CN(C2CCC(=O)NC2=O)C3=O)cc1Cl` (stereo not drawn), the Potency in assay [1] is 0.0013 µM (active); in assay [2] it was 0.0089 µM (active); in assay [3], 0.0251 µM (active).
For the compound `CC(C)(O)CC[C@@H](O)[C@](C)(O)[C@H]1CC[C@@]2(O)C3=CC(=O)[C@@H]4C[C@@H](O)[C@@H](O)C[C@]4(C)[C@H]3CC[C@]12C`, the Potency entry in assay [1] and in assay [3] was “inactive” throughout. In assay [2], the activity (max response) was 9.11%.
As for `O=C(Nc1cnn2ccc(N3CCC[C@@H]3c3cc(F)ccc3F)nc12)N1CC[C@H](O)C1`, the Potency result in assay [1] and in assay [3] was “inactive” in each case. Moreover, the activity (max response) in assay [2] was -2.6%.
With `CN(C)C/C=C/C(=O)Nc1ccc(C(=O)N2CCC[C@@H](Nc3ncc(Cl)c(-c4c[nH]c5ccccc45)n3)C2)cc1`, the Potency in assay [1] is 0.0934 µM (active); in assay [2], 0.251 µM (active); in assay [3] it was 10 µM (active).
Consider `C[C@]12CCC3[C@@H](CC[C@H]4NC(=O)C=C[C@]34C)[C@@H]1CC[C@@H]2C(=O)Nc1cc(C(F)(F)F)ccc1C(F)(F)F` (stereo partly drawn), for which the Potency in assay [1] is 9.34 µM (active). Further, the activity (max response) in assay [2] is -0.361%. For the same compound, in assay [3], the Potency entry was “inactive”.
For `CN1CC[C@H](c2c(O)cc(O)c3c(=O)cc(-c4ccccc4Cl)oc23)[C@H](O)C1`, the figures for the Potency in assay [1], in assay [2] and in assay [3] were 0.299 µM (active), 0.184 µM (active) and 0.103 µM (active), respectively.
On to `N/C(=N\N=C\c1ccc(Cl)cc1)N/N=C/c1ccc(Cl)cc1`, for which the Potency result in assay [1] and in assay [3] was “inactive” each time. Further, the activity (max response) in assay [2] was -4.76%.
Turning to `CC(=O)OC(C)OC(=O)C(C)c1ccc(-c2ccccc2)c(F)c1` (stereo not drawn), the Potency entry in assay [1] and in assay [3] was “inactive” in each case. The activity (max response) in assay [2] is 9.22%.
On to `COc1ccc2nc3n[nH]c(C)c3c(NCCOCCO)c2c1`, for which the Potency in assay [1] was 16.4 µM (active) and 13.2 µM (active). For the same compound, the activity (max response) in assay [2] is 0.542%. Besides, the Potency result in assay [3] is “inactive”.
On to `CO[C@@H]1[C@@H](O)[C@H](O)[C@@H](n2c3c(Cl)cccc3c3c4c(c5c6cccc(Cl)c6[nH]c5c32)C(=O)NC4=O)O[C@H]1CO`, for which the Potency in assay [1] is 0.742 µM (active); in assay [2], 0.316 µM (active); in assay [3], 5.62 µM (active).
In the case of `CC(C)n1c(=O)cc(N[C@@H](C)c2ccccc2)[nH]c1=O`, in assay [1], the Potency was 11.8 µM (active). Besides, the activity (max response) in assay [2] was 6.06%. For the same compound, in assay [3], the Potency result is “inactive”.
On to `NC(N)=NN=C(/C=C/c1ccc([N+](=O)[O-])o1)/C=C/c1ccc([N+](=O)[O-])o1`, for which the figures for the Potency in assay [1], in assay [2] and in assay [3] were 5.31 µM (active), 2.59 µM (active) and 1.03 µM (active), respectively.

Source of the values: PubChem BioAssay (NCATS).
